The results in this text go back to PubChem BioAssay AID651687 (Broad Institute, 2012).

Several values for one entry are separate records, joined by “and”; a condition that tells them apart may be missing. Equal values may be shown once. The campaign covered roughly 350,000 compounds. About 600 (0.17%) were called active.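 Rule for the calls: active = every replicate shows inhibition of at least 40%; inconclusive = mean inhibition at least 40% but some replicate below; inactive = the rest.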 The entries come from a sample that favours actives as a whole.

The nature of this assay: compounds lowering acetylated PGC1a in cells – cell-based, U2OS, AlphaScreen, inhibitor mode, primary screen (AID 651687).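 Note: 0% = neutral control wells and 100% = positive control wells.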 The settings on record: U2OS PGC1a acetylation, AlphaScreen anti-acetyl-lysine; at 15.6 µM; hits give high values; with virally co-expressed GCN5 acetyltransferase. On the technique in general: Bead proximity is the source of the signal in Alpha formats.
`COc1ccc(NC(=O)CN2C(=O)NC(C)(c3ccccc3)C2=O)cn1` (stereo not drawn): the inhibition (usually the drop in the measured response relative to a control, in per cent) was 0.857% (inactive).

On to `C[C@@H]1CCCCO[C@H](CN(C)C(=O)Nc2ccccc2)[C@H](C)CN([C@H](C)CO)C(=O)c2cc(N(C)C)ccc2O1`, for which the inhibition was 0.535% (inactive).

For `C[C@@H]1CN([C@@H](C)CO)C(=O)c2cc(/C=C/c3ccccc3)cnc2O[C@H]1CN(C)C(=O)Nc1ccc(C(F)(F)F)cc1`, the inhibition was -1.88% (inactive).

Consider `NC(=O)N/N=C\c1cccs1`, for which the inhibition was 76.7% (active).

Regarding `C[C@H]1CN([C@@H](C)CO)C(=O)c2cc(NC(=O)Nc3ccccc3)ccc2O[C@H]1CN(C)S(C)(=O)=O`, the inhibition was -6.24% (inactive).

For `O=[N+]([O-])c1c(NCCO)cc(Sc2nc3ccccc3s2)c2nonc12`, the inhibition is 45% (active).

For `COc1ccc(NC(=O)Nc2cccc3c2O[C@@H](CN(C)S(=O)(=O)c2ccc(C)cc2)[C@H](C)CN([C@@H](C)CO)C3=O)cc1`, the inhibition was 3.27% (inactive).

For the compound `CCC(=O)N1CC(=O)N2[C@@H](CO)[C@H](c3ccc(C#CCC(C)C)cc3)[C@@H]2C1`, the inhibition is -4.62% (inactive).

As for `C[C@@H]1CN([C@H](C)CO)S(=O)(=O)c2ccc(-c3ccc(C(=O)N(C)C)cc3)cc2O[C@@H]1CN(C)C(=O)Nc1ccccc1F`, the inhibition was -11.4% (inactive).

In the case of `CNC[C@H]1Oc2ccc(NS(=O)(=O)c3ccc(F)cc3)cc2CC(=O)N([C@H](C)CO)C[C@H]1C`, the inhibition is -12.8% (inactive).

Take `C[C@H]1CN([C@@H](C)CO)S(=O)(=O)c2ccc(C#CC3(O)CCCC3)cc2O[C@@H]1CN(C)C(=O)Nc1cccc(F)c1`: the inhibition was -10% (inactive).

On to `Cc1[nH]c(=O)c(C(=O)/C=C/c2ccccc2)c2c1CCCC2`, for which the inhibition was 53.2% (active).

For the compound `CO[C@@H]1CN(C)C(=O)c2ccc(NS(C)(=O)=O)cc2OC[C@H](C)N(C(=O)C2CC2)C[C@H]1C`, the inhibition was -8.93% (inactive).

As to `Cn1c2c(c(=O)n(C)c1=O)C(c1cccc(F)c1)C(C#N)=C(N)O2` (stereo not drawn), the inhibition is 80.9% (active).

Turning to `Cc1ccc(-c2c[n+](CC(=O)Nc3ccccc3)c3n2CCC3)cc1`, the inhibition was 43.3% (active).

With `O=C(C1CCCCC1)N1C[C@@H]2N[C@H](C1)C2c1ccc(-c2cccc(F)c2)cc1` (stereo partly drawn), the inhibition is -62.3% (inactive) and -12.6% (inactive).

As for `O=C(Nc1ccc2c(c1)[C@@H]1C[C@H](CC(=O)N3CCOCC3)O[C@@H](CO)[C@@H]1O2)C1CCOCC1`, the inhibition is -6.68% (inactive).

With `COc1ccc(S(=O)(=O)N(C)C[C@H]2OCCCC[C@@H](C)Oc3ccc(NS(=O)(=O)c4ccc(C)cc4)cc3C(=O)N([C@@H](C)CO)C[C@@H]2C)cc1`, the inhibition was 0.06% (inactive).

For `COc1ccc(NS(=O)(=O)c2ccc(F)cc2F)cn1`, the inhibition is 0.335% (inactive).

As to `O=C(Nc1ccc2ccccc2c1[N+](=O)[O-])c1ccccc1`, the inhibition was 14% (inactive).

For the compound `CCCNC(=O)C[C@H]1CC[C@H]2[C@@H](COC[C@H](O)CN2C(=O)CC)O1`, the inhibition was 3.49% (inactive).

With `Cc1noc(C)c1NC(=O)N(C)C[C@@H]1OCCCC[C@H](C)Oc2ccc(NS(=O)(=O)c3c(C)noc3C)cc2C(=O)N([C@@H](C)CO)C[C@@H]1C`, the inhibition is -1.1% (inactive).

Consider `O=C(c1ccncc1)N1CC2(C1)[C@@H](c1ccccc1)[C@H](CO)N2C(=O)c1ccncc1`, for which the inhibition is 6.1% (inactive).

For the compound `Cc1noc(C)c1C(=O)N(C)C[C@H]1OCc2ccccc2-c2c(n(C)c3ccccc23)C(=O)N([C@@H](C)CO)C[C@H]1C`, the inhibition was -20.6% (inactive).

`N=C1C(c2nc3ccccc3s2)=C(O)CN1NC(=O)c1ccc([N+](=O)[O-])cc1`: the inhibition is 100% (active).

`O=C(C[C@H]1C[C@H]2c3cc(NC(=O)CC4CC4)ccc3O[C@H]2[C@H](CO)O1)NCc1cc(F)ccc1F`: the inhibition is -0.32% (inactive).

Turning to `CC(C)NC(=O)Nc1ccc2c(c1)C(=O)N([C@@H](C)CO)C[C@@H](C)[C@@H](CN(C)S(=O)(=O)c1ccc(F)cc1)OCCCC[C@H](C)O2`, the inhibition was -0.972% (inactive).

Consider `Cc1ccc(S(=O)(=O)N(C)C[C@H]2OCCCC[C@@H](C)Oc3ccc(NC(=O)Nc4ccc(F)cc4)cc3C(=O)N([C@@H](C)CO)C[C@H]2C)cc1`, for which the inhibition is -6.65% (inactive).

In the case of `CCCN1C[C@@H](C)[C@@H](OC)CN(C)C(=O)c2cc(NC(=O)c3ccccc3)ccc2OC[C@H]1C`, the inhibition was -3.59% (inactive).

Turning to `C[C@@H]1CCCCO[C@@H](CN(C)C(=O)C2CCCCC2)[C@H](C)CN([C@H](C)CO)C(=O)c2cc(NC(=O)c3ccccc3)ccc2O1`, the inhibition was -4.75% (inactive).

Turning to `O=C(CC(F)(F)F)N1C[C@H]2[C@@H](c3ccccc31)[C@H](CO)N2C(=O)Cc1ccccc1`, the inhibition was 9.3% (inactive).

In the case of `CN1c2ccc(-c3cccc(F)c3)cc2[C@H]2[C@H](CCN2C(=O)c2cccc(F)c2)[C@H]1CO`, the inhibition is -7.12% (inactive).

Take `C[C@@H]1CN([C@H](C)CO)C(=O)c2cccc(NS(=O)(=O)c3cn(C)cn3)c2O[C@@H]1CN(C)Cc1ccc(C(F)(F)F)cc1`: the inhibition was -1.87% (inactive).

`CCNC(=O)C[C@@H]1CC[C@@H]2[C@H](COc3ccc(NC(=O)Nc4cccc(C)c4)cc3C(=O)N2C)O1`: the inhibition was 0.938% (inactive).

Turning to `CO[C@@H]1CN(C)C(=O)c2ccc(NC(=O)c3ccccn3)cc2OC[C@@H](C)N(C(=O)C2CCCCC2)C[C@H]1C`, the inhibition is -2.25% (inactive).

Regarding `C[C@@H]1CCCCO[C@H](CN(C)C(=O)c2ccccc2)[C@@H](C)CN([C@H](C)CO)C(=O)c2cc(NC(=O)c3ccccc3)ccc2O1`, the inhibition was 5.89% (inactive).

With `C[C@H](CO)N1C[C@H](C)[C@H](CN(C)S(=O)(=O)c2cn(C)cn2)Oc2c(NC(=O)c3ccncc3)cccc2C1=O`, the inhibition is -3.09% (inactive).

On to `CCCN(C)C[C@H]1Oc2ncc(-c3ccccc3OC)cc2C(=O)N([C@H](C)CO)C[C@H]1C`, for which the inhibition was 7.87% (inactive).

For the compound `C[C@@H]1CN([C@@H](C)CO)S(=O)(=O)c2ccc(-c3cccc(F)c3)cc2O[C@@H]1CN(C)S(=O)(=O)c1ccccc1`, the inhibition is 5.85% (inactive).

As to `Cc1ccc(S(=O)(=O)NC[C@H]2CC[C@@H]3[C@@H](CN3Cc3ccccc3C(=O)O)O2)cc1`, the inhibition was -6.11% (inactive).

In the case of `CC(C)NC(=O)N(C)C[C@H]1OCCCC[C@H](C)Oc2ccc(NS(=O)(=O)c3cccs3)cc2C(=O)N([C@H](C)CO)C[C@@H]1C`, the inhibition was -3.81% (inactive).

`O=C(Nn1cnnc1)c1ccc([N+](=O)[O-])cc1`: the inhibition was -2.58% (inactive).

For `Cc1cc(C)nc(SC(C)C(=O)N/N=C/c2cccs2)n1` (stereo not drawn), the inhibition is -4.85% (inactive).

Take `Cc1ccc(C(=O)C[n+]2cc(-c3ccccc3)n3c2CCCCC3)cc1`: the inhibition was 20.9% (inactive).

`C[C@H](CO)N1C[C@H](C)[C@@H](CN(C)Cc2ccc(C(F)(F)F)cc2)Oc2ccc(NC(=O)Cn3cnnn3)cc2CC1=O`: the inhibition is 6.38% (inactive).

Regarding `O=C(CC1CC1)N1CC[C@@H]2[C@@H](CO)Nc3ccc(-c4ccccc4)cc3[C@@H]21`, the inhibition was -14.4% (inactive).

As for `CC(C)NC(=O)Nc1ccc2c(c1)C(=O)N([C@@H](C)CO)C[C@@H](C)[C@H](CN(C)S(=O)(=O)c1ccccc1)OCCCC[C@@H](C)O2`, the inhibition was 124% (active).

As for `CCCNC(=O)N[C@H]1C=C[C@@H](CC(=O)NC2CCCCC2)O[C@H]1CO`, the inhibition is -18.5% (inactive).

For the compound `Cc1nc(=O)c(-c2ccccc2)c(C)n1-c1ccc(Br)cc1`, the inhibition is -2.67% (inactive).

In the case of `Cc1cc2c(c(=O)n1C)C(C(C)C)C(C#N)=C(N)O2` (stereo not drawn), the inhibition is 8.23% (inactive).

Take `O=C(C1CCCC1)N1CC(=O)N2[C@H](CO)[C@H](c3ccc(Br)cc3)[C@@H]2C1`: the inhibition is -9% (inactive).

For the compound `C[C@H](CO)N1C[C@H](C)[C@H](CN(C)Cc2ccc(C(=O)O)cc2)Oc2ccc(NC(=O)NC3CCCCC3)cc2C1=O`, the inhibition was 6.53% (inactive).

`C[C@H]1CN([C@@H](C)CO)C(=O)c2cc(C#CC3CCCCC3)cnc2O[C@@H]1CN(C)C(=O)Cc1ccccn1`: the inhibition was -16.1% (inactive).

Consider `CCCN(C)C[C@@H]1OCCCC[C@@H](C)Oc2ccc(NC(=O)Nc3ccc(C(F)(F)F)cc3)cc2C(=O)N([C@H](C)CO)C[C@H]1C`, for which the inhibition was -1.97% (inactive).

In the case of `Cc1cccc(-c2ccc(C3[C@@H]4CN(C(=O)Nc5ccc(C(F)(F)F)cc5)C[C@H]3N4)cc2)c1` (stereo partly drawn), the inhibition was 92.4% (active) and 92.8% (active).

As to `O=C(O)c1ccc2c(=O)n3c(nc2c1)/C(=C/c1ccc(Cl)c([N+](=O)[O-])c1)CC3`, the inhibition is 12.5% (inactive).

As for `Cc1ccc(C(=O)N2CCN(S(=O)(=O)N3CCOCC3)CC2)cc1`, the inhibition is -14.3% (inactive).

Regarding `CO[C@H]1CN(C)C(=O)c2cc(NS(=O)(=O)c3ccccc3)ccc2OC[C@H](C)N(C(=O)NC(C)C)C[C@@H]1C`, the inhibition is 8.54% (inactive).

Regarding `O=C(O)C[C@H]1C[C@@H]2c3cc(NC(=O)Nc4ccc(C(F)(F)F)cc4)ccc3O[C@@H]2[C@@H](CO)O1`, the inhibition was -2.34% (inactive).

On to `Cc1nc2ccccc2c(=O)n1NC(=O)c1ccc(Cl)c([N+](=O)[O-])c1`, for which the inhibition was 44.8% (active).

Consider `COc1ccc(-c2ccc(CCC(=O)O)n2-c2ccc(O)cc2)cc1`, for which the inhibition was 1.05% (inactive).

Take `CCN1[C@@H]2Cn3c(ccc(-c4cccnc4)c3=O)[C@H]1[C@@H](C(=O)NC1CCCCC1)[C@@H]2CO`: the inhibition was 1.27% (inactive).

Take `C[C@@H]1CN([C@H](C)CO)C(=O)c2cc(NS(=O)(=O)c3cn(C)cn3)ccc2O[C@@H](C)CCCCO[C@@H]1CN(C)C(=O)CCC(F)(F)F`: the inhibition is -2.59% (inactive).

Consider `C/C(=C\c1ccccc1)C1NC(=O)c2c(sc3c2CCCC3)N1` (stereo not drawn), for which the inhibition was 6.29% (inactive).

As for `C[C@@H]1CN([C@H](C)CO)S(=O)(=O)c2ccc(C#CC3CCCC3)cc2O[C@@H]1CN(C)Cc1ccccc1C(=O)O`, the inhibition was -5.77% (inactive).

For the compound `CO[C@H]1CN(C)C(=O)c2cc(NC(=O)c3nc4ccccc4s3)ccc2OC[C@H](C)N(Cc2cccnc2)C[C@@H]1C`, the inhibition is 7.17% (inactive).

As for `C[C@@H]1CCCCO[C@@H](CN(C)C(=O)CCCN(C)C)[C@H](C)CN([C@@H](C)CO)C(=O)c2cc(NC(=O)Nc3ccccc3)ccc2O1`, the inhibition was 20% (inactive).

Turning to `O=C(c1snnc1-c1ccccc1)N1CCOCC1`, the inhibition was 17.2% (inactive).
